In the supplement of paper PMC3334620:
The full ranking holds about 33,000 sequences; the median of “E-score (-0.5 to 0.5)” is about -0.04, and the highest 2% start at about 0.36. The sample holds the highest values, similar sequences and a random draw of the others, so the mix is not that of the screen.

biological target: T1, Hmlalpha2 (UniProt P0CY09); test: PBM E-score (8-mer binding enrichment) (E-score (-0.5 to 0.5)); higher = stronger / more preferred TF binding; settings: protein concentration: 200 nM; construct: GST-full length
T1 sequence: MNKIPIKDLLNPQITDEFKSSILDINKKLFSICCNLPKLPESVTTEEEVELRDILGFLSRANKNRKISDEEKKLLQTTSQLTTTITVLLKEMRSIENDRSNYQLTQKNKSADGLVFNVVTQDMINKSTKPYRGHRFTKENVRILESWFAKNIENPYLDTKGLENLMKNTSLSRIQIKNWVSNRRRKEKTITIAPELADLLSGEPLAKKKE
How it was run: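 PURExpress in vitro transcription/translation supplied GST-tagged yeast transcription factors, either full-length or DNA-binding domain. Applied at about 100-200 nM to universal all-10-mer Agilent arrays double-stranded by primer extension, the bound protein was detected with fluorescent anti-GST. E-scores, modified Wilcoxon-Mann-Whitney statistics, were given by the Universal PBM Analysis Suite to ungapped eight-base words pooled with their reverse complements after masliner normalisation.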

Sequence | PBM E-score
ATGTTACA | 0.401
GTGTGTAA | 0.465
CACATTAG | -0.078
GCTCTCCC | -0.266
CGAATACA | 0.39
GCTTGTTA | 0.286
AGCATTGA | -0.135
CTTAACCC | -0.0467
ACTCGGGG | -0.134
ATGGGTTG | 0.0606
GCACGCTA | -0.192
TAAGCGCA | 0.0443
CTCTACAG | 0.0676
GTACGCAA | 0.155
AGTAGAGG | -0.226
ACTTACAG | 0.134
TAGCTCAA | -0.0444
ACACAACC | 0.305
AAAGAAAT | 0.175
AAATTACA | 0.424
TCGCGTAA | 0.45
CCTGTGAA | 0.0484
AGAATACA | 0.366
GCAGTTGA | -0.157
AATAACAC | 0.396

Sequence | PBM E-score
AGATATAA | 0.127
GCACGACC | -0.188
GTAATAAA | 0.35
ACGCGATA | 0.324
ATCGCGTA | 0.368
GAAGTCGA | -0.0459
CCCTTAAA | -0.0696
CAGTGTAG | 0.243
ACGCAAAC | 0.125
AACTACAG | 0.0948
GGCAACAA | 0.0607
GTCGCGGA | -0.252
AGATACAT | 0.388
CGGTGCGC | -0.279
AAACACCA | -0.0494
AGTGTAAA | 0.38
ATCGACCG | -0.223
TCACAACA | 0.324
AACATGAC | 0.425
ACACGCAA | 0.35
GTCGTGGA | -0.154
ATTTAACA | 0.429
CATCGACA | -0.0243
TGAATACA | 0.397
CACTACTA | 0.00081

Sequence | PBM E-score
AACTACAC | 0.42
CGTAATAG | 0.246
CCTTGTAC | 0.327
CACACGAC | 0.223
AGTTTTAA | 0.169
AAATGTAC | 0.236
GCGTGTCA | 0.382
CTCAGAGA | -0.0918
GTGTCAAA | 0.382
CAATGTTA | 0.284
ATAGGCAC | -0.216
AACACAAC | 0.409
TGGTAAAA | 0.266
GTATGTGA | 0.199
GGTTACAC | 0.314
CTATTCCC | -0.203
GCTTAGAA | -0.00669
ACGCGTTA | 0.342
CACAAAGG | -0.0549
GCAAAACA | 0.135
ATTTTACC | 0.188
CCTACACC | -0.00672
CTATGAAG | -0.149
CAAGGTCA | -0.102
ATGTCAAT | 0.4

Sequence | PBM E-score
AGGAAGAT | -0.192
TCGACAGA | -0.0778
ATACTGAT | 0.126
AATTCTTG | 0.12
CTCTGCCC | -0.109
GTTTCCCA | -0.0865
GTCGTGCA | 0.0844
ACTAAACA | 0.196
GCGTCTCC | -0.033
ACATGAAC | 0.366
GTGTTTAA | 0.351
AATCCGTG | -0.129
ATCGGGGC | -0.175
CAGTACCG | -0.142
ATACACAT | 0.399
GCATGGTA | 0.189
TATGTTCA | 0.316
CTTTAACA | 0.363
GTATAAAA | 0.282
CTTTACAA | 0.38
ACGGTCCC | -0.356
ACTACCGA | -0.12
AGGAAAGC | -0.203
TCTTAACA | 0.404
TAACGGCA | -0.0141

Sequence | PBM E-score
CCAACACG | 0.375
TCCTGCAA | -0.15
CAGGGGCG | -0.0915
AATTAGGC | -0.0388
CTCACACC | -0.254
ACATGCCA | 0.397
AAGTTATG | 0.256
CACCGCCG | -0.288
AGGGTGTA | 0.186
AGTCAACA | 0.269
CCGTGTAC | 0.422
CCATCACA | 0.00393
AACACGTG | 0.348
ATACATCG | 0.299
AATGTAGA | 0.301
GTTTAACA | 0.41
TAAATACA | 0.434
ATGTCAAC | 0.374
TGAAAGAA | 0.129
TGTTACAA | 0.31
CTTACGTA | 0.307
CACACCAG | -0.011
TGTATTAA | 0.413
CTCTAGAC | -0.116
ACATGGTG | 0.414

Sequence | PBM E-score
TACACGGA | 0.447
GAGTTAGA | -0.0875
CTTTAAAC | 0.153
CCTATTCA | -0.319
AGAGGTCC | -0.273
ACATGGGC | 0.342
GAAGCTCC | -0.218
AAACTGGG | -0.278
TATCAAAA | 0.173
ATCAACCC | 0.144
CTTGAATC | -0.0387
CCTAGCGC | -0.102
GTTCTGCA | 0.104
CCTACAAA | 0.0287
ACACGTTC | 0.303
GGTTGAAA | -0.0197
AAGTGTAA | 0.156
TAGTGTCA | 0.0999
GTACGTAA | 0.34
ATCGTGTA | 0.475
GCATGTTA | 0.464
ACTCATAC | -0.00755
AGCGTGTC | 0.317
GGTTAACC | -0.142
CATGTATA | 0.466

Sequence | PBM E-score
CATCTGAG | -0.137
CGCAATGA | 0.0708
CGTTACAG | -0.0046
CTATGTTC | 0.252
AAACATGA | 0.388
GGCGTAAA | 0.217
CCATAACA | 0.333
AACACAAA | 0.261
GCGATTAC | 0.275
GAGGAGAA | -0.191
GATGTAAC | 0.215
CCCCTTCA | -0.233
CCGGGAAG | -0.179
AGGCATTC | -0.265
TCATGCAA | 0.107
AGACTCAT | -0.0539
GTACATTA | 0.316
CTCGTGTA | 0.434
ACACGGCT | 0.32
CAGGAGCC | -0.225
ACGATGTG | 0.19
TTCTACAA | 0.314
